In all, about 360,000 compounds went through this assay and about 1,300 (0.36%) were called active. Rule as the data show it: active = inhibition above about 35% (passing the limit was not always enough); inactive = the rest. Shown is part of a subset that was picked to be rich in actives.

The target in this experiment is Polyadenylate-binding protein 1 (Homo sapiens) (UniProt P11940). The experiment is described as follows: PAM2 peptide displacement from PABP1 MLLE – biochemical, fluorescence polarization, FITC-PAM2, GST-MLLE, primary screen (AID 588489).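 Also: plate controls were DMSO wells with GST-MLLE for no effect and wells lacking GST-MLLE protein for full effect.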 To be noted: at 20 µM, active compounds read high.
Sequence of Polyadenylate-binding protein 1 (Homo sapiens) (P11940 whole entry, looked up): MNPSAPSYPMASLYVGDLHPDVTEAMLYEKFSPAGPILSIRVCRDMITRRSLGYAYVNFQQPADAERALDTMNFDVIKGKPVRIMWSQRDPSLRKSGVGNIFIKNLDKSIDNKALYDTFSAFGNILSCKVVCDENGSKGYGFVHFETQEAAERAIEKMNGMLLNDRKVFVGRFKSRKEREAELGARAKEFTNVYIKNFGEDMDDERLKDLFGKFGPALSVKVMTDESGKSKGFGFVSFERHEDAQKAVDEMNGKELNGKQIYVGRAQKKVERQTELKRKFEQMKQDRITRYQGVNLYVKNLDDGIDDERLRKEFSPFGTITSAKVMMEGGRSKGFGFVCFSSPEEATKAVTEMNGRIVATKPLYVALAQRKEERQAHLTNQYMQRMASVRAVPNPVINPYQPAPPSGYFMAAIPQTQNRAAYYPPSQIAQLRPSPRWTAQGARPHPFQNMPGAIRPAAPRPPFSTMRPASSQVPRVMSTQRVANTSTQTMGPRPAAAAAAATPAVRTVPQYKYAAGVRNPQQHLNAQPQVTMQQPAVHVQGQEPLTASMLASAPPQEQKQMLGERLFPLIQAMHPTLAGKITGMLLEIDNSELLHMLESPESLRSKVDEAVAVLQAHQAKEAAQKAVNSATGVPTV
As to `Nc1ccc2nc3c(=O)[nH]c(=S)[nH]c3nc2c1`, the inhibition is 177% (inactive).
Regarding `C[C@@H]1NS(=O)(=O)c2cc(Cl)ccc2O[C@@H]1c1ccccc1`, the inhibition is -9.19% (inactive).
With `COc1cc(NC(=O)Nc2ccc(C)cc2)cc([N+](=O)[O-])c1`, the inhibition is -3.48% (inactive).
The value for `CCOC(=O)N1CCN(C(c2cccnc2)c2ccc3cccnc3c2O)CC1` (stereo unspecified) was 37.9% (active); that for `CCc1ccc2c(c1)NC(=O)C2(C)Cc1ccc(OC(F)(F)F)cc1` (stereo unspecified) was 8.45% (inactive); that for `Cc1c(C)c(C)c(S(=O)(=O)NCCc2ccccn2)c(C)c1C` was -6.36% (inactive).
Take `COc1ccccc1-c1cc2nc(NCc3cccc(Cl)c3)ccn2n1`: the inhibition is 10.3% (inactive).
The value for `O=C(c1ccc(F)cc1)n1c(=S)nc2ccccn21` was 39% (active); that for `COc1ccc(NS(=O)(=O)c2ccc(F)cc2F)cn1` was -1.17% (inactive); that for `CCN(CC)S(=O)(=O)c1ccc(N2CCOCC2)c(NC(=O)C(C)Oc2ccc(F)cc2)c1` (stereo unspecified) was 3.55% (inactive).
As to `COc1ccc2c(c1)C(NS(=O)(=O)OCC(Cl)(Cl)Cl)CCC2` (stereo unspecified), the inhibition was -0.88% (inactive).
Consider `Cc1ccc(C)c(NC(=S)NNC(=S)Nc2ccc(C(C)C)cc2)c1`, for which the inhibition was 30.8% (inactive).
With `Cc1cc2cc(CNC(=O)c3cccs3)ccc2[nH]1`, the inhibition is 38% (inactive).
Consider `CCN1C(=O)[C@H]2[C@@H](c3ccc(C)cc3)N3C(=O)N(c4cccc(Br)c4)C(=O)[C@@]3(CC)[C@H]2C1=O`, for which the inhibition is 11.2% (inactive).
Next, `CC(=O)N(c1ccc2oc(=O)sc2c1)S(=O)(=O)c1ccc(C)cc1`: 41.1% (active); `CCOC(=O)c1c(C)[nH]c(C2=NNC(=NC(C)COC)SC2)c1C` (stereo unspecified): -90.6% (inactive); `Cc1cccc(NC(=O)CSc2nnc(NC(=O)CN3CCOCC3)s2)c1`: -8.76% (inactive).
In the case of `CC(=O)Nc1ccc(S(=O)(=O)Oc2ccc(Br)cc2C(=S)N2CCOCC2)cc1`, the inhibition was 5.89% (inactive).
For the molecule `O=Cc1c(Cl)cccc1Cl`, the inhibition is 9.74% (inactive).
As for `O=C(NCCC(=O)N1O[C@@H]2C=C[C@H]1C2)OCC1c2ccccc2-c2ccccc21`, the inhibition was -4.15% (inactive).
Regarding `COCCNC(=O)Nc1ccc2nc(-c3ccco3)c(-c3ccco3)nc2c1`, the inhibition is 72.8% (active).
For the molecule `Cc1cccc(OCCNC(=S)NC(=O)c2cccnc2)c1`, the inhibition was 22% (inactive).
As to `Cc1cc(C(F)F)n2nc(C(=O)Nc3ccc(S(=O)(=O)NC45CC6CC(CC(C6)C4)C5)cc3)nc2n1`, the inhibition is 0.98% (inactive).
The value for `Cc1n[nH]c(=O)c2c(NC(=O)CSc3ccccc3F)oc(C)c12` was 25.1% (inactive).
In the case of `CCOC(=O)N1CCN(C(=O)C2CCN(c3ncnc4c3sc3cccc(F)c34)CC2)CC1`, the inhibition is -13.7% (inactive).
On to `CCOC(=O)c1sc(=S)n(-c2cccc(OC)c2)c1N`, for which the inhibition was 40.5% (active).

The values above are taken from PubChem BioAssay AID588489 (Sanford-Burnham Center for Chemical Genomics, 2011).
